This note sets out measurements from PubChem BioAssay (NCATS).

Inconclusive results are not listed. Calls of active or inactive are those of the source. Calls follow the shape of the dose curve; as a rule, active = well fitted cell-killing curve with a large enough effect; inconclusive = small, poorly fitted or top-dose-only effect; inactive = no such curve, though single readings can be large or run the other way.

The nature of the assay: qHTS of pediatric cancer cell lines to identify multiple opportunities for drug repurposing: Primary screen for Rh30 cells (AID 1347107). Also: nearly all actives have a fitted effect of over 75% in size. The following applies: Rh30 rhabdomyosarcoma viability, CellTiter-Glo luminescence, 48 h; series mostly up to 46 µM. In a few lines:
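Cells (500-1,000/well) rested 5 h, then received compounds for 48 h; metabolically active cells were measured by CellTiter-Glo luminescence. Final concentrations spanned up to 46 µM (MIPE, 11-point) or 0.59 nM-46 µM (NPC, 8-point) in primary screens, 11-point in follow-ups.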
For orientation: In qHTS, concentration-response curves come from the screen itself.
Consider `NC(=O)c1ncn([C@@H]2O[C@H](CO)[C@@H](O)[C@H]2O)n1`, for which the compound was called inactive. In the case of `COc1ccc2cc1Oc1ccc(cc1)C[C@H]1c3c(cc4c(c3Oc3cc5c(cc3OC)CCN(C)[C@@H]5C2)OCO4)CCN1C` it was “inactive”. As for `CNCCC(Oc1ccc(C(F)(F)F)cc1)c1ccccc1` (stereo not drawn), the compound was classed as inactive.

Take `COC(=O)C1=C(C)NC(C)=C(C(=O)OC)C1c1ccccc1[N+](=O)[O-]`: the call was inactive. For `CN(C)CCCN1c2ccccc2CCc2ccccc21`, the result was inactive. The same measure for `CCN(CC)CCOC(=O)C1(C2CCCCC2)CCCCC1`: “inactive”; for `OCc1cc(C(O)CNCCCCCCOCCCCc2ccccc2)ccc1O` (stereo not drawn): “inactive”; for `CN(C)CCCN1c2ccccc2Sc2ccc(Cl)cc21`: “inactive”. In the case of `CN1CCCCC1CCN1c2ccccc2Sc2ccc(S(C)=O)cc21` (stereo not drawn) it was “inactive”; in that of `CN(C)CCC=C1c2ccccc2CCc2ccccc21`, “inactive”. In the case of `O=C(O)[C@H](O)c1ccccc1` it was “inactive”; in that of `O=C(O)COc1nn(Cc2ccccc2)c2ccccc12`, “inactive”.

Turning to `C[C@]12CC[C@@H]3c4ccc(O)cc4CC[C@H]3[C@@H]1CCC2=O`, the compound was called inactive. With `Nc1ncnc2c1ncn2[C@@H]1O[C@H](CO)[C@@H](O)[C@H]1O`, the result was inactive. The same measure for `CCCCOC(=O)c1ccc(O)cc1`: “inactive”. As to `CC(CN1c2ccccc2Sc2ccccc21)N(C)C` (stereo not drawn), the compound was classed as inactive.

Turning to `CNCCCC1c2ccccc2C=Cc2ccccc21`, the outcome was inactive. In the case of `CC(O)COc1ccccc1` (stereo not drawn) it was “inactive”; in that of `CN1CCN(C2Cc3ccccc3Sc3ccc(Cl)cc32)CC1` (stereo not drawn), “inactive”. On to `CSc1ccc2c(c1)C(N1CCN(C)CC1)Cc1ccccc1S2` (stereo not drawn), for which the compound was called inactive. In the case of `CC1=C(C/C=C(\C)CCC[C@H](C)CCC[C@H](C)CCCC(C)C)C(=O)c2ccccc2C1=O` it was “inactive”; in that of `CCCCN1CCCC[C@H]1C(=O)Nc1c(C)cccc1C`, “inactive”; in that of `CC(C(O)c1ccc(O)cc1)N1CCC(Cc2ccccc2)CC1` (stereo not drawn), “inactive”. The same measure for `CCCCN(CCCC)CC(O)c1cc(Cl)cc2c1-c1ccc(Cl)cc1/C2=C/c1ccc(Cl)cc1` (stereo not drawn): “inactive”. With `CCCCOc1cc(C(=O)OCCN(CC)CC)ccc1N`, the compound was called inactive. For `CN(C)CCN(Cc1ccccc1)c1ccccn1`, the call was inactive. The same measure for `CC(=O)O[C@@]12CO[C@@H]1C[C@H](O)[C@@]1(C)C(=O)[C@H](O)C3=C(C)[C@@H](OC(=O)[C@H](O)[C@@H](NC(=O)OC(C)(C)C)c4ccccc4)C[C@@](O)([C@@H](OC(=O)c4ccccc4)[C@H]21)C3(C)C`: “inactive”; for `c1ccc2c(CC3=NCCN3)cccc2c1`: “inactive”.

As to `CC(CN(C)C)CN1c2ccccc2CCc2ccccc21` (stereo not drawn), the call was inactive. In the case of `CC(=O)c1ccc2c(c1)N(CCCN(C)C)c1ccccc1S2` it was “inactive”; in that of `O=C(CCCN1CCN(c2ccccn2)CC1)c1ccc(F)cc1`, “inactive”; in that of `CCN(CC)CCSC(=O)C(c1ccccc1)c1ccccc1`, “inactive”. The same measure for `Cc1c(O)cccc1C(=O)N[C@@H](CSc1ccccc1)[C@H](O)CN1C[C@H]2CCCC[C@H]2C[C@H]1C(=O)NC(C)(C)C`: “inactive”.
